DT40 TDP1 no CPT: qHTS for Inhibitors of human tyrosyl-DNA phosphodiesterase 1 (TDP1): qHTS in cells in absence of CPT | hit rate 15% among 420,000 | AID 686978, 2013 | DT40 Tdp1-/- hTDP1 cells, no CPT, ATP luminescence, 48 h | Potency, µM (highest dose often 46.2 µM), inactives show top-dose activity change, negative = growth inhibition, most hits filed as inhibitors; further: potency means the concentration at half of the fitted maximal effect; on the % scale 0 is the no-effect control and ±100 the full control effect; nearly all actives have a fitted effect of over 55% in size
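Camptothecin absent (DMSO only). Human TDP1-complemented DT40 knockout cells, 400 cells/well, 37 °C for minimum 48 hr; ATP measured via CellTiter-Glo, 30 min dark incubation, luminescence.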
ClpP mod: qHTS Assay for Activators of ClpP; purified B. subtilis ClpP, FRET peptide cleavage, 20 min; Potency, µM (doses to about 57.5 µM), without a hit: at the top dose activity change, negative = active; ATP-dependent Clp protease proteolytic subunit (Bacillus subtilis (strain 168)), P80244; hit rate 1.9% among 340,000; active means well fitted falling curve with a large enough effect; inconclusive means small, poorly fitted or top-dose-only effect; inactive means no such curve, though single readings can be large or run the other way; further: potency means the concentration at half of the fitted maximal effect; the source files actives as falling curves though it sought activators and does not explain the sign; nearly all actives have a fitted effect of over 65% in size
Target sequence (P80244 whole entry, looked up): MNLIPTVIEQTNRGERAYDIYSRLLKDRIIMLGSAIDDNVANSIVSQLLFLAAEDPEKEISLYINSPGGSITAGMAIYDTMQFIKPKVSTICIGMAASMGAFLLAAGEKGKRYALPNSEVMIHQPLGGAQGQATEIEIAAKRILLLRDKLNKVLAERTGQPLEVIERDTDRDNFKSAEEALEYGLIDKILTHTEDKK
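ClpP 10 microg/mL final, pH 8 Tris/KCl buffer with BSA, glycerol, Tween-20; compound pinned in; FRET-FV substrate; RT 20 min; Ex320/Em430; ΔFRET vs ADEP 5.8 microM, DMSO, no enzyme.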
DRD3 antagonist: antagonists of human D3 dopamine receptor; D3R cells, DiscoveRx beta-arrestin luminescence, antagonist mode; active compounds read low; max response, negative = inhibition, %; hit rate 2.5% among 360,000; AID 652054; in the data active means max response below about -50%; inconclusive means no clear call, values can overlap the other calls; further: on the % scale 0 is the no-effect control and ±100 the full control effect
Target sequence (P35462 whole entry, looked up): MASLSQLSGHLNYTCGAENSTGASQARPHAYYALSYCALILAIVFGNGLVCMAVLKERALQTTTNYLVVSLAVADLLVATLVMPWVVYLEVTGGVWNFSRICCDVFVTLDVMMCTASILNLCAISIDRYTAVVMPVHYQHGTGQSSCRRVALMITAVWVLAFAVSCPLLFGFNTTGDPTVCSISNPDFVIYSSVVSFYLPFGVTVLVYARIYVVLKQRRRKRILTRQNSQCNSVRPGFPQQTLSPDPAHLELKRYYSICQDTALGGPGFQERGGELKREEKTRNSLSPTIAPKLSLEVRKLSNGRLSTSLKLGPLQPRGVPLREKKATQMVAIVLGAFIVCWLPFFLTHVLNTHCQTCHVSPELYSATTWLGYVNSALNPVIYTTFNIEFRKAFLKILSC
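Cells plated overnight at 1500 cells/well, then exposed to library compounds with dopamine controls for 90 minutes at 37 degrees C. DiscoveRx reagent added for 30–60 minutes at room temperature; luminescence read, quantitative HTS format.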
DT40 TDP1 CPT: growth inhibition of DT40 Tdp1-/-;hTDP1 cells with camptothecin (screen for TDP1 inhibitors); AID 686979; Potency, µM (highest dose often 46.2 µM), for the others: at the top dose activity change, negative = growth inhibition, most hits filed as inhibitors; hit rate 12% among 420,000; chicken DT40 Tdp1-/-;hTDP1 cells + 20 nM CPT, ATP luminescence, 48 h; further: potency means the concentration at half of the fitted maximal effect; on the % scale 0 is the no-effect control and ±100 the full control effect; nearly all actives have a fitted effect of over 55% in size
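Cell growth measured by CellTiter-Glo luminescence after a minimum 48 h, 37 C compound exposure with 20 nM CPT in Tdp1-knockout DT40 cells stably expressing hTDP1, seeded 400/well; qHTS titration format.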
IL1B secr inh: inhibitors of inflammasome signaling (IL-1 beta secretion); AID 743279; hit rate 4.7% among 360,000; THP-1 LPS/ATP IL-1B secretion, AlphaLISA, 16 h; active compounds read low; activity change, % at 57.5 µM; in the data active means activity change below about -50%; inconclusive means mostly about -30% to -49%; further: on the % scale 0 is the no-effect control and ±100 the full control effect
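THP-1 cells pretreated 1 hr with compounds (up to 57.5 uM final), then stimulated with LPS (250 ng/mL final) plus ATP (1.25 mM final); secreted IL-1B measured by AlphaLISA after 16 hr, decreased signal indicating inhibition.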
DRD3 agonist: activates the human D3 dopamine receptor; D3R DiscoveRx beta-arrestin cells, luminescence, 90 min; max activation, %; hit rate 0.58% among 410,000; AID 652048; in the data active means max activation above about 30%; further: 0% is about no effect
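Agonist mode: compounds and dopamine controls were applied to plated cells for 90 min at 37 degrees C after an overnight attachment at 1500 cells/well. Luminescent read-out followed 30 - 60 minutes at room temperature with DiscoveRx detection reagent.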
* marks the source's active call; other numbers are inactive results. Shown are actives, neighbours in structure and some others; about 21% of the full set was active somewhere. Unless noted, the call rests on the fitted dose curve; in most records, active means well fitted inhibition curve with a large enough effect; inconclusive means small, poorly fitted or top-dose-only effect; inactive means flat fitted curve, though single readings scatter.

Results for Cc1ccc(NC(=O)CSc2nc3ccccc3c3nc(CCc4c(C)n[nH]c4C)nn23)cc1F ?
DT40 TDP1 no CPT: 6.5µM*; ClpP mod: 2%; DRD3 antagonist: 11; DT40 TDP1 CPT: 7.3µM*; IL1B secr inh: -6; DRD3 agonist: 17

How did COc1ccc(-c2nnc(SCC(=O)Nc3ccc(Cl)cc3)n2C)cc1 do in these assays?
DT40 TDP1 no CPT: -5%; ClpP mod: -1%; DRD3 antagonist: -57*; DT40 TDP1 CPT: 0%; IL1B secr inh: 0; DRD3 agonist: -6

What do the screens show for `COc1cc(SC#N)ccc1N=Cc1c(C)[nH]n(-c2cccc3ccccc23)c1=O`?
DT40 TDP1 no CPT: 10µM*; ClpP mod: 28µM*; DRD3 antagonist: 13; DT40 TDP1 CPT: 10µM*; IL1B secr inh: -76*; DRD3 agonist: 0

Results for COc1cccc(C2=Cc3ccc(F)cc3C(CC(C)=O)N2c2ccc(-c3cncnc3)cc2)c1 (centres undefined) ?
DT40 TDP1 no CPT: 16µM*; ClpP mod: inconclusive; DRD3 antagonist: -5; DT40 TDP1 CPT: 13µM*; IL1B secr inh: 15; DRD3 agonist: -1

Results for COc1ccccc1NC(=O)CN1CCN(c2ccc(F)cc2)CC1 ?
DT40 TDP1 no CPT: inconclusive; DRD3 antagonist: 4; DT40 TDP1 CPT: inconclusive; IL1B secr inh: 8; DRD3 agonist: 5

What do the screens show for `CCCCSCCCNC(=O)C1CCC(CNS(=O)(=O)c2ccccc2)CC1` (centres undefined)?
DT40 TDP1 no CPT: inconclusive; ClpP mod: -9%; DRD3 antagonist: 2; DT40 TDP1 CPT: 16µM*; IL1B secr inh: -1; DRD3 agonist: -6

How did COc1ccc(S(=O)(=O)N(CC(=O)Nc2ccc(S(=O)(=O)N3CCOCC3)cc2)c2ccccc2)cc1 do in these assays?
DT40 TDP1 no CPT: 0.16µM*; ClpP mod: -4%; DRD3 antagonist: -4; DT40 TDP1 CPT: -68%; IL1B secr inh: 19; DRD3 agonist: 2

What do the screens show for `CC(=O)N1CCc2cc(S(=O)(=O)N3CCOCC3)ccc21`?
DT40 TDP1 no CPT: -10%; ClpP mod: -1%; DRD3 antagonist: 15; DT40 TDP1 CPT: 3%; IL1B secr inh: 10; DRD3 agonist: 0

Results for Cc1ccc2c(c1)[C@H]1[C@H](CO2)[C@H](c2ccccc2)[C@]2(C)C(=O)N(Cc3ccc(F)cc3)CC(=O)N12 ?
DT40 TDP1 no CPT: 21µM*; ClpP mod: -4%; DRD3 antagonist: -3; DT40 TDP1 CPT: inconclusive; IL1B secr inh: inconclusive; DRD3 agonist: -18

Results for C=CC[C@@H](CC(=O)N[C@H](CO)Cc1ccccc1)C(=O)N[C@@H](COC(=O)[C@@H](CC=C)Cc1ccc(F)cc1)Cc1ccccc1 ?
DT40 TDP1 no CPT: inconclusive; ClpP mod: -1%; DRD3 antagonist: 20; DT40 TDP1 CPT: inconclusive; IL1B secr inh: 73; DRD3 agonist: 12

Results for C[C@H](CO)N1C[C@H](C)[C@@H](CN(C)C(=O)Nc2ccc(C(F)(F)F)cc2)Oc2ccc(NC(=O)CCC(F)(F)F)cc2C1=O ?
DT40 TDP1 no CPT: -4%; ClpP mod: -2%; DRD3 antagonist: -20; DT40 TDP1 CPT: -25%; IL1B secr inh: -18; DRD3 agonist: -18

Results for O=C(CSc1cccc(C(F)(F)F)c1)Nc1ccc(N2CCOCC2)cc1 ?
DT40 TDP1 no CPT: inconclusive; ClpP mod: -2%; DRD3 antagonist: -23; DT40 TDP1 CPT: inconclusive; IL1B secr inh: 21; DRD3 agonist: -2

Results for c1ccc(NN=C(c2ccccc2)c2cccs2)cc1 ?
DT40 TDP1 no CPT: 21µM*; ClpP mod: -1%; DRD3 antagonist: 0; DT40 TDP1 CPT: -7%; IL1B secr inh: -14; DRD3 agonist: -4

Results for CCCn1c(=O)c2sccc2n2c(CCCC(=O)Nc3cccc(CC)c3)nnc12 ?
DT40 TDP1 no CPT: inconclusive; ClpP mod: -3%; DT40 TDP1 CPT: 23µM*; DRD3 agonist: 11

Results for COc1ccc(NC(=O)c2ncoc2-c2ccco2)cc1Cl ?
DT40 TDP1 no CPT: -13%; ClpP mod: -4%; DT40 TDP1 CPT: -3%; DRD3 agonist: -5

Results for COc1ccc(-c2nc(NC(=O)CCNC(=O)c3ccco3)sc2C)cc1 ?
DT40 TDP1 no CPT: 18µM*; ClpP mod: -1%; DRD3 antagonist: 2; DT40 TDP1 CPT: 23µM*; IL1B secr inh: -2; DRD3 agonist: 5

Results for CCOC(=O)c1cc(S(=O)(=O)N2CCN(c3ccccc3OC)CC2)[nH]n1 ?
DT40 TDP1 no CPT: -17%; ClpP mod: 0%; DT40 TDP1 CPT: -15%; DRD3 agonist: -12

How did COc1cccc(/C=C2/CCC(CN(C)C)C2=O)c1 (centres undefined) do in these assays?
DT40 TDP1 no CPT: 2.3µM*; ClpP mod: -2%; DRD3 antagonist: -69*; DT40 TDP1 CPT: 2.3µM*; IL1B secr inh: -100*; DRD3 agonist: -23

Results for CCCC(=O)Nc1cccc(-c2nc3ncccc3o2)c1 ?
DT40 TDP1 no CPT: -20%; ClpP mod: 4%; DT40 TDP1 CPT: -14%; DRD3 agonist: -13

Results for O=c1c2cc3c(nc2ncn1Cc1ccccc1F)CCCC3 ?
DT40 TDP1 no CPT: inconclusive; ClpP mod: -3%; DT40 TDP1 CPT: 18µM*; DRD3 agonist: -22

How did CC(C)(C)N(Cc1ccccc1)C(=O)COC(=O)c1cccc([N+](=O)[O-])c1 do in these assays?
DT40 TDP1 no CPT: inconclusive; DRD3 antagonist: -25; DT40 TDP1 CPT: -27%; IL1B secr inh: 41; DRD3 agonist: -8

What do the screens show for `CN(CC(=O)Nc1ccc(Cl)c(C(F)(F)F)c1)C(=O)C1CSC2(C)CCC(=O)N12` (centres undefined)?
DT40 TDP1 no CPT: 18µM*; ClpP mod: -1%; DRD3 antagonist: 6; DT40 TDP1 CPT: inconclusive; IL1B secr inh: -3; DRD3 agonist: 4

How did Cc1ccc(-c2nc3cnccn3c2Nc2ccc3c(c2)OCO3)cc1 do in these assays?
DT40 TDP1 no CPT: inconclusive; ClpP mod: -1%; DRD3 antagonist: 0; DT40 TDP1 CPT: inconclusive; IL1B secr inh: 85; DRD3 agonist: 4

Results for Cc1cccc(-n2c(=O)c3c(c4cc(C)ccc4n3C)n(CC(=O)Nc3ccc(C)cc3C)c2=O)c1 ?
DT40 TDP1 no CPT: 19%; ClpP mod: -5%; DT40 TDP1 CPT: 1%; DRD3 agonist: 2

Results for Cc1c(C(=O)N2CCOc3ccccc3C2)sc2ncnc(NCCCN3CCOCC3)c12 ?
DT40 TDP1 no CPT: -7%; DT40 TDP1 CPT: -1%

Bioassay records from PubChem BioAssay.
